S-ASM inh: Inhibitors of Secretory Acid Sphingomyelinase (S-ASM): qHTS. Potency, µM (top dose mostly 57.5 µM), without a hit: at the highest dose activity change, negative = inhibition, most hits filed as inhibitors. placental ASM, HMU-PC fluorogenic substrate, 60 min. 340,000 tested, 0.006% active. Sphingomyelin phosphodiesterase (Homo sapiens), P17405; further: potency means the concentration at half of the fitted maximal effect
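Steps: dispense placental human ASM, pin compound, wait 10 min at room temperature, add HMU-PC0 substrate at 9 uM final, incubate 60 min at 37 °C, add stop solution raising pH to 10, read fluorescence.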
Chronic BCR inh: qHTS Assay to Find Inhibitors of Chronic Active B-Cell Receptor Signaling; ABC-DLBCL IkBa-CBG/CBR reporter, luminescence ratio, 4 h; AID 493014, 2011; Potency, µM (doses to about 46.1 µM), without a hit: at the highest dose activity change, negative = inhibition, most hits filed as inhibitors; 340,000 tested, 0.05% active; active means well fitted inhibition curve with a large enough effect in the signal ratio, with a control signal flat, not every such curve was filed as active; inconclusive means small, poorly fitted or top-dose-only effect, or effect the other way, or a change in a side signal; the % refers to the signal ratio;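 further: potency means the concentration at half of the fitted maximal effect; plate controls were basal doxycycline-induced cells for no effect and cells given 10 µM MG132 for full effect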
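TMD8 ABC-DLBCL cells carrying doxycycline-inducible green luciferase fused to IkappaBalpha plus unfused red luciferase were exposed to compounds (up to 46 uM) for 4 hrs at 37C. Activity came from the overlap-corrected green/red luminescence ratio.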
TCR activator: Activators of T cell receptors: qHTS campaign. Potency, µM (top dose mostly 9.22 µM), without a hit: top-dose activation of IL-2 secretion, usual class: activators. primary human leukocytes, anti-CD3, IL-2 HTRF, 48 h. AID 504894, 2011. 330,000 tested, under 10 active; further: % of control where 0% means no effect
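Primary human leukocytes receive a-CD3 beads and test compound and are incubated 48 hr. Secreted IL-2 is then assayed by HTRF, measuring 665nm acceptor emission after 320nm excitation of the europium donor.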
CCT chaperon mod: High-Throughput Screening for Modulators of Cytosolic Chaperonin Activity; activity change, % (test concentration not listed), hits read low; purified chaperonin ATPase assay, HTRF ADP detection, 30 min; AID 651819, 2012; 360,000 tested, 0.3% active; in the data active means activity change below about -30%; further: on the % scale 0 is the no-effect control and ±100 the full control effect
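TRiC at 40 or 20 nM final (batch-dependent) in 30 mM Tris pH 7.4, 100 mM KCl, 5 mM MgCl2, 1 mM DTT, with compound at single 76 uM and 10 uM ATP, 30 min at 37 deg C. ADP detected by HTRF Transcreener, 665/615 ratio.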
Tb PFK inh: qHTS Assay to Find Inhibitors of T. brucei phosphofructokinase. ATP-dependent 6-phosphofructokinase (Trypanosoma brucei brucei), O15648. T. brucei PFK, ADP-Glo luminescence. Potency, µM (series often up to 57.5 µM), for inactives: top-dose activity, negative = inhibition, hits mostly inhibitors. 330,000 tested, 0.17% active;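 further: potency means the concentration at half of the fitted maximal effect; 0% = uninhibited 1x PFK enzyme wells and -100% = no-enzyme wells; nearly all actives have a fitted effect of over 60% in size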
Target sequence (O15648 whole entry, looked up): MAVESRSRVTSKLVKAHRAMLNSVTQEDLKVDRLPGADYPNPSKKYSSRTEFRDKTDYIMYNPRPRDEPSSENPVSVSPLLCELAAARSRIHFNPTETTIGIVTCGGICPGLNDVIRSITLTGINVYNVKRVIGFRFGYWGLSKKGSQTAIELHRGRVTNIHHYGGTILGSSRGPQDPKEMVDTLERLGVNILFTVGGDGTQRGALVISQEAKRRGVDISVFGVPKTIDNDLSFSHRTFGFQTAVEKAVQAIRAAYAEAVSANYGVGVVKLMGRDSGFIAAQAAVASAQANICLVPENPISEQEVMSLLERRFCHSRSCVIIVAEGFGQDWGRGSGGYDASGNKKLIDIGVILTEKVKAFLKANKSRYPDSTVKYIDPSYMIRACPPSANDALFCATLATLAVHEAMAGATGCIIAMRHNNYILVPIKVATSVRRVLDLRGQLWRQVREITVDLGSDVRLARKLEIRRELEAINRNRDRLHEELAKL
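Activity is normalized to no-enzyme wells (full inhibition) and 1.25 nM enzyme wells (no inhibition). Reaction: 0.5 mM F6P, 0.1 mM ATP, 45 min RT, ADP-Glo luminescence; concentration-response curves fitted and classed by quality.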
* hit, by the source's call; i = inactive; ? = inconclusive; nt = not tested or not shown; [ ] = dose if it differs, or a comment. Most compounds without a hit are left out; they make up all but 0.49% or so of the library. Unless noted, the call rests on the fitted dose curve; in most records, active means well fitted curve in the direction sought with a large enough effect; inconclusive means small, poorly fitted or top-dose-only effect, or another doubt; inactive means no such curve, though single readings can be large; an effect the other way counts as inactive or inconclusive.

SMILES	S-ASM inh	Chronic BCR inh	TCR activator	CCT chaperon mod	Tb PFK inh
Cc1ccc(CNC(=O)c2ccc(CSCc3ccccc3Cl)o2)cc1	nt	-3%	nt	nt	nt
O=C(COc1ccc(Cl)cc1Cl)Nc1ccccn1	1%	?	7%	-9	17µM*
CCOc1cc(C)nc(N2CCCC(C(=O)NCc3ccccc3F)C2)n1 (stereo unspecified)	5%	-6%	-4%	-41*	-1%
CCC1CCCCN1CCCNC(=O)c1ccc2c(c1)N(Cc1cccc(Cl)c1)C(=O)c1ccccc1S2(=O)=O (stereo unspecified)	nt	3%	nt	nt	nt
CCc1ccc(NC(=O)c2cc(S(=O)(=O)N3CCCCCC3)ccc2F)cc1	nt	6%	nt	nt	nt
O=c1oc2ccccc2c2c1C1O[C@](c3ccsc3)(Cc3ccccc31)O2	nt	?	nt	nt	0%[11.5 µM]
CCCOc1c(Br)cc(C(=O)OCC(=O)NC(=O)c2cccn2C)cc1OC	5%	-6%	4%	-46*	-6%
Cc1cc(S(=O)(=O)N2CCCC(N(C)CCc3ccccn3)C2)c(C)cc1Cl (stereo unspecified)	i	-5%	1%	-75*	-2%
O=C(COC(=O)/C=C/c1ccc(Cl)cc1Cl)NCCC1=CCCCC1	-2%	-3%	2%[46.1 µM]	0	-2%
COc1cccc(COC(=O)c2ccc(S(=O)(=O)N3CCC(C)CC3)cc2)c1OC	5%	-2%	nt	-61*	-2%
CC(=O)NC(c1cc(F)c2cccnc2c1O)C(C)C (stereo unspecified)	nt	-25%	nt	nt	-5%
COC(=O)c1cccc(NC(=O)c2ccc(OC)c(Cl)c2)c1	-5%	?	6%	-78*	0%
Cc1nn(CC(C)C)c(Cl)c1C(=O)NCC(C)(C)N1CCOCC1	nt	nt	nt	-34*	nt
CCOC(=O)c1sc(=NC(=O)c2ccc(OC(C)C)cc2)n(C)c1C	10%	?	-11%	-34*	-1%
S=c1[nH]nc(COc2ccccc2)n1/N=C/C=C/c1ccccc1	-2%	-2%	2%[46.1 µM]	-87*	3%
O=C(CCNC(=O)C1CCN(S(=O)(=O)c2ccccc2)CC1)NCc1ccc(Cl)cc1	i	0%	3%	-80*	-4%
Cc1ccc(S(=O)(=O)C(CNC(=O)COc2ccccc2)c2ccco2)cc1 (stereo unspecified)	nt	-22%	nt	nt	nt
COc1cccc2sc(N(Cc3cccnc3)C(=O)c3ccc(S(=O)(=O)N(C)C)cc3)nc12	nt	8%	nt	nt	nt
O=C(COC(=O)/C=C/c1ccccc1Cl)NCCc1ccc(Cl)cc1Cl	-7%	-9%	12%[46.1 µM]	-39*	0%
COc1ccc(CC(=O)NC2CC(=O)N(c3ccc(C)c(C)c3)C2)cc1OC (stereo unspecified)	nt	-8%	nt	nt	nt
O=C(O)c1cc(Cl)c2c(c1)OCO2	3%	1%	-1%	-61*	-1%
CC(C)CCNC(=O)c1cc(-c2cccnc2)nc2ccc(S(=O)(=O)N3CCC(C)CC3)cc12	nt	6%	nt	nt	nt
O=C(OCC#CCNc1nnc(-c2cccc3ccccc23)o1)c1cccs1	nt	19%	nt	nt	-3%
CC(=O)N1CCC(N(CCN2CCOCC2)C(=S)Nc2cccc(C)c2)CC1	5%	-1%	1%[46.1 µM]	-3	-6%
O=C(CCNC(=O)C1CCN(S(=O)(=O)c2ccccc2)CC1)NCc1cccc(Cl)c1	i	-1%	-4%	-83*	-8%
O=C(Nc1ccc(Cl)c(Cl)c1)Oc1ccc(NC(=O)c2ccco2)cc1	-21%	?	-5%	-2	13µM*
O=C(CCCCCn1c(=S)[nH]c2ccc(N3CCOCC3)cc2c1=O)NCc1cccc(Cl)c1	53%	-7%	8%	-50*	-4%
O=C(O)C1CCCN(S(=O)(=O)c2cccs2)C1 (stereo unspecified)	0%	6%	-3%[46.1 µM]	-1	1%
COc1cccc(NC(=O)Cn2nc(C)c3c(C)n(-c4ccccc4)nc3c2=O)c1	nt	-7%	nt	nt	nt
CC(C)(C)n1nnnc1C(c1ccccc1)N1CCc2ccccc2C1 (stereo unspecified)	3%	0%	0%	-57*	1%
